Assay [1] in a line: compounds binding Alexa647 anti-His antibody – biochemical, small-molecule microarray, 635 nm fluorescence, artefact control for SMM control protein annotation, primary screen (AID 1128).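 Further: score merges feature fluorescence with signal-to-noise for each printed compound spot.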 Conditions: higher = more signal.
In assay [2] the test system is Human papillomavirus type 1a E7 protein (residues 1-88). Put plainly: HPV1a E7 small-molecule binders, primary screen, biochemical, small-molecule microarray, residues 1-88, 635 nm (AID 1129). As to conditions: small-molecule microarray binding, fluorescence 635 nm; higher = more signal.
In assay [3] the target is Focal adhesion kinase 1 (Homo sapiens) (UniProt Q05397). Put plainly: PTK2 protein binding on printed compound slides – biochemical, small-molecule microarray, 635/667 nm fluorescence, BSA, DTT, primary screen (AID 1130).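 Further: composite of spot emission at 667 nm and signal to noise over triplicate slides.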 As to conditions: 635 nm fluorescence, higher = more signal.
Sequence of Focal adhesion kinase 1 (Homo sapiens) (Q05397 whole entry, looked up): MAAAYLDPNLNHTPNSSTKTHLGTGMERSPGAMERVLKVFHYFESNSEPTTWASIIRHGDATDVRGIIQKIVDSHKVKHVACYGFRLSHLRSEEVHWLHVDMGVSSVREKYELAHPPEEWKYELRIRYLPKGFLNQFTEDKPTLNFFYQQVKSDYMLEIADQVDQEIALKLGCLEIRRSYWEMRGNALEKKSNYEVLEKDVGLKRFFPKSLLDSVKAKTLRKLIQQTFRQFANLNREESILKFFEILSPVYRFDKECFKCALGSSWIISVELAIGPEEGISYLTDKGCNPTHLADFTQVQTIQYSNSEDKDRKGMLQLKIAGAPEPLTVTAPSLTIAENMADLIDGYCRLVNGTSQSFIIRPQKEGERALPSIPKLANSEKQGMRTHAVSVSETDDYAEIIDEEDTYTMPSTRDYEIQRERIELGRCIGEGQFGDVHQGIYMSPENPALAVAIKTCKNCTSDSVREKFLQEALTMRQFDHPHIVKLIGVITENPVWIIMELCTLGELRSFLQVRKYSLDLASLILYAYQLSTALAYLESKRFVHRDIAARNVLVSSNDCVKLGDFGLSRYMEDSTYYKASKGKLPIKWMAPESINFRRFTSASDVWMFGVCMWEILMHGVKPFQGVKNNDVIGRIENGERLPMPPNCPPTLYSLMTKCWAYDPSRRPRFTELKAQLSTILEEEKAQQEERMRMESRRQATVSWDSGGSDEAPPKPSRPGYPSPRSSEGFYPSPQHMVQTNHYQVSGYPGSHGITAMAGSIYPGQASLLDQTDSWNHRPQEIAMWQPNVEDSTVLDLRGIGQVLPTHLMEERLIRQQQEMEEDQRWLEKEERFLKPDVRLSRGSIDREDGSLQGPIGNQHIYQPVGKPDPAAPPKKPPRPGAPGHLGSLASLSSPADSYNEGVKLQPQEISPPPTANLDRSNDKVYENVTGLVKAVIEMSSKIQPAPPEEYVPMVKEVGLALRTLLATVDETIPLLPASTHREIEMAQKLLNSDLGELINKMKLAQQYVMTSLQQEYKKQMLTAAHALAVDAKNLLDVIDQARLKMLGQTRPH
Assay [4] deals with Fibrinogen (Alexa647-labelled). The assay is described as follows: Alexa647-fibrinogen binding to printed small molecules – biochemical, small-molecule microarray, 635/667 nm fluorescence, artefact control for SMM control-protein annotation, profiling panel (AID 1131).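 Further: z-score merges 667 nm fluorescence with per-spot signal-to-noise over triplicate slides.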 Conditions: fibrinogen-A647 binding fluorescence, higher = more signal.
The target in assay [5] is Follistatin (Homo sapiens) (UniProt P19883). Put plainly: FST protein binding to printed compounds – biochemical, small-molecule microarray, 635/667 nm fluorescence, primary screen (AID 1132). Conditions: 635 nm fluorescence, higher = more signal.
Sequence of Follistatin (Homo sapiens) (P19883 whole entry, looked up): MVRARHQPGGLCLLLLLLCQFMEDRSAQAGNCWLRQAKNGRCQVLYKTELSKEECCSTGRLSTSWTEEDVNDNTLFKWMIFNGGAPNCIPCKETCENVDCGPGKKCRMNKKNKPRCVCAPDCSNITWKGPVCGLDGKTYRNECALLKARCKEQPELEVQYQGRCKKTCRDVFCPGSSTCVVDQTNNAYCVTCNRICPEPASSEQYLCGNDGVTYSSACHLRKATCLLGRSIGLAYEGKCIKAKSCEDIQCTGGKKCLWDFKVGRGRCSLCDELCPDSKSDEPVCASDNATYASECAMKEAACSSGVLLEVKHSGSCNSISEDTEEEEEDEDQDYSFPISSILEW
The target in assay [6] is Fibroblast growth factor 2 (Homo sapiens) (UniProt P09038). The assay is described as follows: basic fibroblast growth factor binding to printed compounds – biochemical, small-molecule microarray, 635/667 nm fluorescence, primary screen (AID 1133). As to conditions: FGF2, fluorescence 635/667, higher = more signal.
Sequence of Fibroblast growth factor 2 (Homo sapiens) (P09038 whole entry, looked up): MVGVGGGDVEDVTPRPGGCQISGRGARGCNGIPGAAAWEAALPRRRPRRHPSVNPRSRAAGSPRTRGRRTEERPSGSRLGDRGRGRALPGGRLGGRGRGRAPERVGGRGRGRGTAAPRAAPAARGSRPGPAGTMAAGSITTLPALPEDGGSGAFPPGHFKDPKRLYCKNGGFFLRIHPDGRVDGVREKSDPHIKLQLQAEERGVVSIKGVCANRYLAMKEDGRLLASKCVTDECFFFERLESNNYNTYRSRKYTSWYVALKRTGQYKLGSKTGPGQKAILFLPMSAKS
Assay [7] is described as follows: JC-1 mitochondrial potential readout, lung cancer cells – cell-based, A549, JC-1 fluorescence, basal, 24 h, 100 nL, profiling panel (AID 1138).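 Further: A549 lung adenocarcinoma cells under basal conditions with no added stimulus; test concentration not given here.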 Conditions: higher = more signal.
A further assay deals with Lefty1. Put plainly: Lefty1 protein binding to printed compounds – biochemical, small-molecule microarray, 635/667 nm fluorescence, primary screen (AID 1139). Conditions: fluorescence 635/667, higher = more signal.
Assay [8] deals with wheat germ agglutinin (Triticum aestivum), Alexa647-labelled. Put plainly: Alexa647-WGA lectin binding to printed small molecules – biochemical, small-molecule microarray, 635/667 nm fluorescence, artefact control for SMM control-protein annotation, profiling panel (AID 1140).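 Further: score merges 667 nm feature emission with signal to noise over triplicate slides.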 As to conditions: WGA-A647 binding, 635 nm fluorescence, higher = more signal.
The target in assay [9] is Luciferin 4-monooxygenase (Photinus pyralis) (UniProt P08659). Put plainly: inhibition of purified Photinus pyralis luciferase – biochemical, luminescence, purified enzyme, 2006 set, primary screen (AID 1141).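 Further: cell-free assay with purified firefly luciferase at 100 ng per well in PBS; test concentration not given here.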 As to conditions: purified firefly luciferase, SteadyGlo luminescence, 30 min; higher = more signal, called active from +8 up or from −8 down.
Sequence of Luciferin 4-monooxygenase (Photinus pyralis) (P08659 whole entry, looked up): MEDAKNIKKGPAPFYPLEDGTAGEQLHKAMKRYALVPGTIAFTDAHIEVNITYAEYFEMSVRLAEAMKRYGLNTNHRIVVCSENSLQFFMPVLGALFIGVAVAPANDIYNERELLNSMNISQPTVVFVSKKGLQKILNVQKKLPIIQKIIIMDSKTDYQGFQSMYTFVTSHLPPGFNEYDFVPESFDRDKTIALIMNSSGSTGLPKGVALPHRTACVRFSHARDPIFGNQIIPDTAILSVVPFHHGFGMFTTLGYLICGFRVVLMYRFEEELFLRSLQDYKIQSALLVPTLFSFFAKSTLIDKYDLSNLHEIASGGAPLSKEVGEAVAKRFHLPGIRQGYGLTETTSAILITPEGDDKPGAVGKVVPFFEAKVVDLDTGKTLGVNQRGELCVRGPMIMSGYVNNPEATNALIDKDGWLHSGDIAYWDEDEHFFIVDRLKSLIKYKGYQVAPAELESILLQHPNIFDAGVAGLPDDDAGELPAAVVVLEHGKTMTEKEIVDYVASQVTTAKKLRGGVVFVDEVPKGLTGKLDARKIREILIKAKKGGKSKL
In assay [10] the test system is Wnt5a (protein binding on small-molecule microarray). The assay is described as follows: small molecules binding Wnt5a protein – biophysical, small-molecule microarray, 635/667 nm fluorescence, primary screen (AID 1142).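 Further: fluorescence read at 667 nm with signal to noise per printed feature.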 As to conditions: 635 nm fluorescence, higher = more signal.
The nature of assay [11]: ATP-based viability of Huh7 replicon cells – cell-based, CellTiter-Glo luminescence, basal, 48 h, cytotoxicity control for HCV replication inhibitor project, primary screen (AID 1143).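 Further: Huh7 hepatoma cells carrying a hepatitis C replication reporter with no stimulus; test concentration not given here.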 Conditions: higher = more signal, called active from +8 up or from −8 down.
Assay [12] in a line: Pseudomonas biofilm growth suppression – PAO1 strain, BacTiter-Glo luminescence, LB-PBS, primary screen (AID 1144). Conditions: P. aeruginosa PAO1 biofilm, 12 h, higher = more signal.
Assay [13] can be described thus: basal CRE-LacZ reporter activity in PC12 – cell-based, unstimulated, primary screen (AID 1145). Conditions: no forskolin, luminescence, 4.5 h, higher = more signal, called active from +8 up or from −8 down.
The nature of assay [14]: forskolin-driven CRE-LacZ activity in PC12 – cell-based, CRE-LacZ reporter, forskolin-stimulated, primary screen (AID 1146).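 Further: PC12 cells with 6xCRE LacZ reporter stimulated by forskolin 10 µM; beta-galactosidase reporter signal reflecting CREB driven transcription.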 As to conditions: luminescence, 4.5 h, higher = more signal, called active from +8 up or from −8 down.
Assay [15] concerns the target Streptavidin (Streptomyces avidinii) (UniProt P22629). Put plainly: compounds binding control protein streptavidin – biophysical, small-molecule microarray, 635/667 nm fluorescence, artefact control for SMM compound annotation, primary screen (AID 1147).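 Further: signal reflects streptavidin binding to arrayed compounds as a control protein.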 Conditions: higher = more signal.
Assay [16] is described as follows: probe aInhba binding on compound microarray – biochemical, small-molecule microarray, 635/667 nm fluorescence, primary screen (AID 1148).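 Further: score merges 667nm spot fluorescence with signal-to-noise for antibody binding to printed compounds.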 Conditions: higher = more signal.
The target in assay [17] is Torsin-1A (Homo sapiens) (UniProt O14656). Put plainly: TOR1A wild-type binding on microarray – cell lysate, small-molecule microarray, lysate, 635/667 nm, primary screen (AID 1149). Conditions: COS7 hTOR1A-WT lysate, 635 nm fluorescence, higher = more signal.
Sequence of Torsin-1A (Homo sapiens) (O14656 whole entry, looked up): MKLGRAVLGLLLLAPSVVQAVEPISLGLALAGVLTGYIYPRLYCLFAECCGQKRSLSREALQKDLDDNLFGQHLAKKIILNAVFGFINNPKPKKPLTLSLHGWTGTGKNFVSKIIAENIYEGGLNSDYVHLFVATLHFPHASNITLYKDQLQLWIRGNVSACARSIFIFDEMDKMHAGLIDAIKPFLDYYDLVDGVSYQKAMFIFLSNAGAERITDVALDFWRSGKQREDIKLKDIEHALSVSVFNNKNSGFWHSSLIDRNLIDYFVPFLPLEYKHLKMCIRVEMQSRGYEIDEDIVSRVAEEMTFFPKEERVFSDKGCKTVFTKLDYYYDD
For assay [18] the target is unchanged. Put plainly: torsin A mutant lysate binding on microarrays – cell lysate, small-molecule microarray, COS7 lysate, 635/667 nm fluorescence, primary screen (AID 1150).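 Further: score pools 667 nm emission and signal to noise measuring lysate protein binding.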 Conditions: COS7 hTOR1A mutant lysate, 635 nm fluorescence, higher = more signal.
The subject of assay [19] is Sonic hedgehog protein (Shh). The assay is described as follows: Sonic hedgehog microarray binding compounds – biochemical, small-molecule microarray, 635/667 nm fluorescence, primary screen (AID 1151).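 Further: Shh protein binding to compounds spotted on small-molecule microarray slides; score combines spot fluorescence intensity with signal-to-noise across triplicate slides.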 Conditions: 635 nm fluorescence, higher = more signal.

Active and inactive are the calls of the source. Unless noted, how the calls were made is not given here.

Sequence of Streptavidin (Streptomyces avidinii) (P22629 whole entry, looked up): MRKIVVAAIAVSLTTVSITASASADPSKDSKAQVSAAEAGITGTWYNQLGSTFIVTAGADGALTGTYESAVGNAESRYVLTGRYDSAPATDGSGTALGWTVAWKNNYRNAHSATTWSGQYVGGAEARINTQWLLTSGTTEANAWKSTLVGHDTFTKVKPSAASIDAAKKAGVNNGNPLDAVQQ

On to `O=C1O[C@H](c2ccccc2)[C@H](c2ccccc2)N2[C@H]1[C@@H](C(=O)O)[C@]1(C(=O)Nc3ccc(C#CC4(O)CCCCCC4)cc31)[C@H]2c1ccc(O)cc1`, for which the composite z-score in [1] is 0.401; in assay [2], 0.391; in assay [3], 0.016; in assay [4] it was -0.132; in [5], -0.0848; in [6] it was -0.201. The composite z-score with Lefty1 is 0.0963; in [8], 0.211; in [10], -0.243; in assay [15] it was -0.467; in [16] it was -0.152; with Torsin-1A (Homo sapiens) [17], -0.449. Also, the composite z-score with Torsin-1A (Homo sapiens) [18] was 0.198; in [19], -0.335. Moreover, the z-score in assay [7] was -0.697; in assay [9], -0.828 (inactive); in assay [11] it was -3.06 (inactive); in assay [12], -2.13 (inactive); in assay [13] it was -1.29 (inactive); in assay [14] it was -1.14 (inactive).
For the compound `Cc1cccc([C@H]2C[C@H]3C(Br)=C[C@@H]2C(=O)[C@]32CO2)c1`, the composite z-score in assay [1] was -0.255; in assay [2] it was -1.61; in assay [3] it was -0.181; in assay [4], -0.145; in [5], 0.243; in assay [6], 0.291. Moreover, the composite z-score was 0.154 in the assay with Lefty1; -0.278 in [8]; -0.258 in assay [10]; -0.221 in [15]; -0.239 in assay [16]; 0.397 with Torsin-1A (Homo sapiens) [17]. For the same compound, the composite z-score with Torsin-1A (Homo sapiens) [18] was -1.21; in [19] it was -0.198. The z-score was 0.518 in [7]; -0.425 (inactive) in [9]; -0.687 (inactive) in assay [11]; 0.185 (inactive) in assay [12]; 0.854 (inactive) in assay [13]; 2.63 (inactive) in assay [14].
Regarding `[N-]=[N+]=NCc1ccccc1[C@@H]1OC(c2ccc(OCCCO)cc2)=N[C@]1(Cc1ccccc1N=[N+]=[N-])C(=O)NCCN1CCOCC1`, the composite z-score in assay [1] was determined as 1.37; in assay [2], 1.25; in [3] it was 0.535; in assay [4], 0.983; in [5] it was 1.39; in assay [6], 0.893. The composite z-score in the assay with Lefty1 came out at 0.54; in [8], 0.445; in [10], 0.959; in assay [15], 0.974; in assay [16], 0.102; with Torsin-1A (Homo sapiens) [17], 1.06. Moreover, the composite z-score with Torsin-1A (Homo sapiens) [18] came to 1.01; in assay [19] it was 0.387. Besides, the z-score in assay [7] was 2.23; in assay [9] it was -2.82 (inactive); in assay [11] it was -3.14 (inactive); in assay [12], 1.07 (inactive); in assay [13] it was 0.895 (inactive); in [14], -1.78 (inactive).
As to `O=C1O[C@H](c2ccccc2)[C@H](c2ccccc2)N2[C@H]1[C@@H](C(=O)Nc1nc3ccccc3s1)[C@]1(C(=O)Nc3ccc(C#CC4=CCCCC4)cc31)[C@H]2c1ccc(O)cc1`, the composite z-score was 0.41 in assay [1]; 1.18 in assay [2]; -0.145 in assay [3]; 0.921 in [4]; 1.12 in assay [5]; 0.355 in assay [6]. Also, the composite z-score in the assay with Lefty1 was 0.844; in assay [8] it was 0.191; in [10] it was 0.357; in assay [15] it was 1.24; in [16], -0.103; with Torsin-1A (Homo sapiens) [17], -0.253. For the same compound, the values for the composite z-score (in the assay with Torsin-1A (Homo sapiens) [18]; in assay [19]) were 0.335 and 1, respectively. Further, the z-score in assay [7] is -1.83; in [9] it was 0.128 (inactive); in assay [11], -4.09 (inactive); in assay [12], -0.922 (inactive); in assay [13] it was -0.671 (inactive); in assay [14], 0.0225 (inactive).
For the compound `Cc1ccc([C@H]2C(C(=O)O)=C[C@@H](C(C)(C)C)N2S(=O)(=O)c2ccc(C)cc2)cc1`, the composite z-score in assay [1] was determined as 1.28; in assay [2] it was 1.24; in assay [3], 0.664; in assay [4], 0.999; in assay [5], 0.802; in assay [6], 0.557. For the same compound, the composite z-score with Lefty1 was determined as 0.367; in assay [8] it was 1.3; in assay [10], 0.285; in assay [15] it was 1.54; in assay [16] it was 0.271; with Torsin-1A (Homo sapiens) [17] it was 0.0948. In addition, the composite z-score in the assay with Torsin-1A (Homo sapiens) [18] stood at 0.465; in assay [19], 0.347. Also, the z-score was -0.918 in assay [7]; 1.48 (inactive) in [9]; -0.117 (inactive) in [11]; 0.62 (inactive) in assay [12]; -0.312 (inactive) in [13]; 0.134 (inactive) in assay [14].
Turning to `COc1ccc([Si](C)(C)[C@@H]2[C@@H](CC(=O)N3Cc4ccccc4C[C@H]3CO)O[C@]3(C(=O)N(Cc4ccc(N5CCC5=O)cc4)c4ccccc43)[C@H]2C)cc1`, the composite z-score was found to be 0.365 in [1]; 1.05 in [2]; 0.315 in [3]; 0.358 in assay [4]; 0.825 in [5]; 1.57 in assay [6]. Moreover, the composite z-score was 1.44 in the assay with Lefty1; 0.283 in assay [8]; 0.159 in assay [10]; 0.673 in assay [15]; -0.167 in assay [16]; -0.191 in the assay with Torsin-1A (Homo sapiens) [17]. Moreover, the composite z-score with Torsin-1A (Homo sapiens) [18] turned out to be 0.585; in assay [19] it was 1.74. The z-score in assay [7] was 0.199; in [9], 0.205 (inactive); in assay [11], -3.32 (inactive); in assay [12], -1.1 (inactive); in assay [13], 0.409 (inactive); in assay [14], -0.448 (inactive).

The values above are taken from PubChem BioAssay.
